Where “and” joins values, the source holds several entries; their conditions need not be identical. Equal values may be shown once. Inconclusive results are not listed. Where a call stands in place of a potency, no number is given. Some compounds were tested as several samples or in several runs, with calls that do not always agree. Calls of active or inactive are those of the source. The call rests on the fitted dose curve.
Potency means the concentration at half of the fitted maximal effect.

Acetylcholinesterase (Homo sapiens), sequence (P22303 whole entry, looked up): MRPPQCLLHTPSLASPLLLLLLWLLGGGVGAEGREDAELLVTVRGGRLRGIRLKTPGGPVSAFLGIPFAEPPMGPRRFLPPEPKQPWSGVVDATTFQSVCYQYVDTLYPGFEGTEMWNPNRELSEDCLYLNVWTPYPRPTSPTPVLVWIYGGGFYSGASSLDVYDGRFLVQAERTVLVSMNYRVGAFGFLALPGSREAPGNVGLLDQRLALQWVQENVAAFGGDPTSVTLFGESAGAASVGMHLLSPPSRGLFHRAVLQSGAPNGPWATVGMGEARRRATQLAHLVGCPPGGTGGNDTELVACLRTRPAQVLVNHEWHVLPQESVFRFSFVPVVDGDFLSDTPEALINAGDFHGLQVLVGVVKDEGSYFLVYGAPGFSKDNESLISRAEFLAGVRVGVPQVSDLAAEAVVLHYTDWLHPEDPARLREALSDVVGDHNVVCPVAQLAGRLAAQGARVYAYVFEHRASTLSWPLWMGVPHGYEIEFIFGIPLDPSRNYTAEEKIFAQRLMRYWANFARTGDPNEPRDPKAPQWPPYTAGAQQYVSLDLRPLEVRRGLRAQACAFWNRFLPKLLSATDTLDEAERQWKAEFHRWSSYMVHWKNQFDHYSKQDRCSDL

The target in the experiment is Acetylcholinesterase (Homo sapiens) (UniProt P22303). Put plainly: Acetylcholinesterase (AChE) small molecule antagonists: colormetric cell-based qHTS assay (AID 1347395). Further: nearly all actives have a fitted effect of over 30% in size. Conditions: SH-SY5Y cells AChE activity, colorimetric (Ellman); series mostly up to 115 µM; activity, negative = inhibition: at the top concentration. From the text:
National Center for Advancing Translational Sciences [NCATS]
Division of Preclinical Innovation [DPI]
U.S. Environmental Protection Agency [EPA]
National Institutes of Environmental Health Sciences [NIEHS]
National Toxicology Program [NTP]
U.S. Food and Drug Administration [FDA]
Acetylcholinesterase (AChE) is the primary cholinesterase in the body that hydrolyzes a key neurotransmitter, acetylcholine. Inhibition of AChE activity can lead to neurotoxicity. The known inhibitors include organophosphorous pesticides (OP), chemical warfare agents, drugs, and various phytochemicals.
A homogenous cell-based assay using the Amplite Colormetric acetylcholinesterase assay kit (AAT Bioquest, Sunnyvale, CA) was used to evaluate the chemicals in the Tox21 10K library that inhibit AChE activity. The assay uses 5, 5-dithiobis-(2-nitrobenzoic acid) (DTNB) to quantify the thiocholine produced from the hydrolysis of acetylthiocholine by AChE from the SH-SY5Y cells.
Tox21 Assay Protocol Summary:
For the cell-based AChE assay, 2,000 SH-SY5Y cells in 4 uL/well were dispensed into black, clear-bottom 1536-well plates using a Multidrop Combi dispenser (Thermo Scientific, MA). The assay plates were incubated overnight at 37 C to allow cells to attach to the wells, followed by the transfer of 23 nL of compound or DMSO (vehicle control) by a Pintool Station (Wako Automation, CA). The plates were incubated for 30 min at 37 C and 5% CO2, followed by the addition of 4 uL of detection cocktail solution (DTNB, acetylthiocholine) into each well using a Flying Reagent Dispenser (Beckman Coulter, CA) and then 90 min incubation at 37 C.
In general terms: qHTS replaces the single test concentration by a dilution series.
For the compound `CC(C)(C)OOC(=O)c1ccccc1`, the Potency entry is “inactive”.

In the case of `CCOP(=S)(OCC)Oc1cnc2ccccc2n1`, the Potency entry is “inactive and 35.6 µM (active)”.

For `NCCc1ccc(O)cc1`, the Potency is 62.8 µM (active) and inactive.

For `Cc1[nH]c(=O)n(C(C)(C)C)c(=O)c1Cl`, the Potency result was “inactive”.

As for `Oc1ccccc1Cl`, the Potency result is “inactive”.

For the compound `CCNc1nc(NC(C)(C)C)nc(SC)n1`, the Potency result was “inactive”.

Take `Cc1ccc(N)cc1N`: the “activity, negative = inhibition” value is -8.44% (inactive).

Consider `ClCc1cccnc1`, for which the Potency entry is “inactive”.

For `CC(C)C#N`, the Potency result is “inactive”.

Consider `O=c1[nH]c2ccccc2c(=O)o1`, for which the Potency result is “inactive”.

For the compound `CN(C)N=O`, the Potency entry was “inactive”.

As to `O=S(=O)(c1ccc(O)cc1)c1ccc(O)cc1`, the Potency result was “inactive”.

With `C=C(C)CCl`, the Potency result was “inactive”.

Consider `COc1ccc2c3c1O[C@H]1[C@@H](O)C=C[C@H]4[C@@H](C2)N(C)CC[C@@]341`, for which the Potency entry was “inactive”.

As for `CCc1cccc(C)c1N(C(=O)CCl)C(C)COC` (stereo not given), the Potency result is “inactive”.

For the compound `O=NN1CCCC1`, the Potency is 13.2 µM (active) and inactive.

On to `ClCCBr`, for which the Potency result was “inactive”.

As to `c1ccc2c(c1)oc1ccccc12`, the Potency result is “inactive”.

As to `COC(=O)c1ccccc1C(=O)OC`, the Potency result was “inactive”.

Consider `CCCC1COC(Cn2cncn2)(c2ccc(Cl)cc2Cl)O1` (stereo not given), for which the Potency result was “inactive”.

For `CCOC(=O)c1ccccc1C(=O)OCC`, the Potency result was “inactive”.

Turning to `CC(C#N)CCC#N` (stereo not given), the Potency entry was “inactive”.

On to `CCNc1nc(NC(C)C)nc(SC)n1`, for which the Potency result was “inactive”.

As to `CC(C)(Cl)Cl`, the Potency entry was “inactive”.

With `CCOP(OCC)OCC`, the Potency result was “inactive and 28.3 µM (active)”.

On to `O=[N+]([O-])c1ccc(Oc2ccc(Cl)cc2Cl)cc1`, for which the Potency was 63.6 µM (active) and inactive.

Consider `Nc1ccccc1C(=O)O`, for which the Potency result is “inactive”.

With `CC(Br)C(=O)O` (stereo not given), the Potency result was “inactive”.

Take `Nc1ccc(Oc2ccc(N)cc2)cc1`: the Potency result is “inactive”.

Regarding `CCC12COCN1COC2`, the Potency result is “inactive”.

With `CC(C)OC(=O)Nc1cccc(Cl)c1`, the Potency entry was “inactive”.

With `CC1OC(C)OC(C)O1` (stereo not given), the Potency entry was “inactive”.

In the case of `Cn1cc(-c2ccccc2)c(=O)c(-c2cccc(C(F)(F)F)c2)c1`, the Potency result is “inactive”.

Regarding `BrCCBr`, the Potency entry was “inactive”.

As for `Clc1cccc(Cl)c1Cl`, the Potency result is “inactive”.

As for `CN(C)CCO`, the Potency result is “inactive”.

Consider `CCCCN(CCCC)SN(C)C(=O)Oc1cccc2c1OC(C)(C)C2`, for which the Potency was 809 nM (active) and 159 nM (active).

With `CC(C)NC(=O)N1CC(=O)N(c2cc(Cl)cc(Cl)c2)C1=O`, the “activity, negative = inhibition” value was -9.91% (inactive).

`O=C(NC(=O)c1c(F)cccc1F)Nc1cc(Cl)c(OC(F)(F)C(F)C(F)(F)F)cc1Cl` (stereo not given): the Potency result is “inactive”.

Consider `c1ccc2c(c1)Oc1ccccc1O2`, for which the Potency entry was “inactive”.

The values are drawn from PubChem BioAssay (Tox21).
